# Measured values from PubChem BioAssay AID1259354 (Paczesny and Yang Labs, IUPUI and University of Michigan, 2018).
# In all, about 78,000 compounds went through this assay and about 1,800 (2.3%) were called active. Not shown: some 27% with an inconclusive outcome. Cut-off read from the data, not from the text of the source: active = inhibition above about 30%; inconclusive = mostly about 10% to 28%; inactive = weaker than that. This excerpt belongs to a sample that is enriched for actives.
# Biological target: Interleukin-1 receptor-like 1 (Homo sapiens) (UniProt Q01638)
# Sequence (Q01638 whole entry, looked up): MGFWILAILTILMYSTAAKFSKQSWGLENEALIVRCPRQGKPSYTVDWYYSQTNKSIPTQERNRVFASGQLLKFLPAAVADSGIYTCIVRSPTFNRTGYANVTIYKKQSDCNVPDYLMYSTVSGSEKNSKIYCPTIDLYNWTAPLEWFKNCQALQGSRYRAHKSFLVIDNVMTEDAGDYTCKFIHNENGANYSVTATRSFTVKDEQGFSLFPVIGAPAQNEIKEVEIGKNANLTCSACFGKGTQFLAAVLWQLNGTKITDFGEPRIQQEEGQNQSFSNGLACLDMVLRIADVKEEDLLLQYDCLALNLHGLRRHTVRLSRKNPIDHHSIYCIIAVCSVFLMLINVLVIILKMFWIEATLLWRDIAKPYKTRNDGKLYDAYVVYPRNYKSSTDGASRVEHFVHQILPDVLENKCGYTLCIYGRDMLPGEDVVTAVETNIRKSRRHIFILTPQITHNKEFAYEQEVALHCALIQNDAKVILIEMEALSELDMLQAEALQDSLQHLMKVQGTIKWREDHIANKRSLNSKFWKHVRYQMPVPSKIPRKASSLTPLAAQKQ
# Assay: inhibitors of human ST2 (IL1RL1) binding to IL-33, primary screen, biochemical, AlphaLISA (AID 1259354)
# Conditions: AlphaLISA ST2-Fc/biotin-IL-33 interaction, 1 h; at 17 µM, hits give high values
row,Structure (SMILES),inhibition
1,N#Cc1c(SCC(=O)Nc2ccccc2)ncc2cc3ccccc3nc12,32% (active)
2,Cc1cccc(OCC(=O)Nc2cc(C(F)(F)F)ccc2Cl)c1,inactive
3,CC(C)(C)NS(=O)(=O)c1ccc2c(c1)C(=O)c1cc(S(=O)(=O)NC(C)(C)C)ccc1-2,inactive
4,O=C(c1ccco1)N1CCN(c2ccc([N+](=O)[O-])cc2)CC1,inactive
5,COc1cccc(C(=O)Nc2sc3c(c2C(N)=O)CCCCCC3)c1,inactive
6,N#Cc1c(SCC(=O)Nc2ccccn2)nsc1SCC(=O)Nc1ccccn1,inactive
7,CC1CCCC(NC(=O)C2CCCN(S(=O)(=O)c3cnc[nH]3)C2)C1C (centres undefined),inactive
8,COc1ccc(C(=O)NC(Nc2ccccc2Cl)C(Cl)(Cl)Cl)cc1 (centres undefined),inactive
9,CCN(CC)C(=O)[C@@H]1C[C@H](n2cc(Cn3c(C)nc4ccccc43)nn2)CN1,inactive
10,COc1c(F)ccc(-c2nc(C(C)C)nn2-c2ccccn2)c1F,inactive
11,COc1ccc(N=Cc2ccc3ncccc3c2)cc1,inactive
12,N#CC(C(=O)Nc1cccc(C(F)(F)F)c1)=C1CCCCCC1,inactive
13,Cc1cc(NC(=O)c2ccccc2Cl)nc2c1c(=O)oc1ccccc12,inactive
14,COc1ccc(N=Cc2c(O)n(-c3ccccc3C)c(=O)c3ccccc23)cc1,48% (active)
15,CCn1cc(S(=O)(=O)N2CCCC2c2ccccn2)c(C)n1 (centres undefined),inactive
16,Cc1c(CCC#N)c(-n2ccnc2)n2c(nc3ccccc32)c1C#N,inactive
17,Cc1cc(/C=C2/C(=O)NC(=O)N(C)C2=O)c(C)n1-c1ccc(Cl)c(Cl)c1,34% (active)
18,N/C(=N/OC(=O)c1ccc2c(c1)OCO2)c1ccc(Cl)cc1,inactive
19,O=[N+]([O-])c1ccccc1S(=O)(=O)Nc1cccc2cccnc12,33% (active)
20,O=C(Nc1c(-c2ccc(F)cc2)nc2ccccn12)c1cccc(F)c1,inactive

row,Structure (SMILES),inhibition
1,C=CCNC(=O)c1cc2c(=O)n3cccc(C)c3nc2n1C,inactive
2,COc1ccc(C2CC(c3ccc([N+](=O)[O-])cc3)=NN2)cc1 (centres undefined),30% (active)
3,CCOc1ccc(C(=O)NC2CC(=O)N(c3ccc(OCC)cc3)C2)cc1 (centres undefined),inactive
4,Cc1ccc(-c2cc(N3CCN(S(=O)(=O)c4cc(C)c(C)cc4C)CC3)ncn2)cc1,inactive
5,Cc1cccc(-c2nc(N3CCCC3)c3ccccc3n2)c1,inactive
6,CCc1cccc(NS(=O)(=O)c2cc(Br)cc3c2N(C(C)=O)C(C)C3)c1 (centres undefined),inactive
7,COc1ccc(C2C(=C(O)c3ccc(Cl)cc3)C(=O)C(=O)N2CCCN(C)C)c(OC)c1 (centres undefined),inactive
8,Cc1ccc(NC(=O)CNCC(C)c2ccccc2)c(C)c1 (centres undefined),inactive
9,O=C(CN1C(=O)/C(=C\c2ccc(C(F)(F)F)cc2)Sc2ccccc21)NCC1CCCO1 (centres undefined),30% (active)
10,Clc1ccc(OCCCCN2CCOCC2)c(Br)c1,inactive
11,O=C(NC(Nc1cccc([N+](=O)[O-])c1)C(Cl)(Cl)Cl)c1ccc(Br)cc1 (centres undefined),inactive
12,CSCCNC(=O)CC1C(=O)NCCN1Cc1ccccc1 (centres undefined),inactive
13,O=C(O)c1ccc(C(=O)c2ccc([N+](=O)[O-])cc2)cc1,inactive
14,Cc1c(F)cccc1NC(=O)C(C)Oc1ccc(Cl)cc1Cl (centres undefined),inactive
15,COc1ccc(/C=C2\SC(=O)N(c3ccc(C)cc3)C2=O)cc1,inactive
16,Cc1ccccc1CC1(C(=O)O)CCCN(c2cc(C3CC3)ncn2)C1 (centres undefined),inactive
17,Cc1cc2oc(=O)cc(CN(C)C(C)c3ccon3)c2cc1C (centres undefined),inactive
18,Cc1ccc(NC(=O)CNCCOc2ccccc2)c(C)c1,inactive
19,CCOc1ccc(-n2c(C)cc(C(=O)CN3CCC(C)CC3)c2C)cc1,inactive
20,Cc1ccc(N2NC(=O)/C(=C/c3cccc([N+](=O)[O-])c3)C2=O)cc1Cl,inactive

row,Structure (SMILES),inhibition
1,O=c1c2c(nc(SCc3ccc(Cl)cc3)n1-c1ccccc1)CCS2,36% (active)
2,COc1ccc(/C=C2\C(=O)N(c3ccc(Cl)c(C(=O)O)c3)N=C2C)cc1Br,72% (active)
3,O=C(Nc1ccc([N+](=O)[O-])cc1Cl)c1cccc(Br)c1,inactive
4,O=C(Nc1ccccc1-c1ccccc1)c1ccccc1[N+](=O)[O-],inactive
5,COc1cc(OC)cc(C(=O)N2c3ccccc3Sc3ccccc32)c1,inactive
6,O=[N+]([O-])c1ccc(O)c(C=Nc2ccc3oc(-c4ccccc4)nc3c2)c1,inactive
7,O=C(CN1C(=O)/C(=C\c2ccc(C(F)(F)F)cc2)Sc2ccccc21)NCc1ccco1,32% (active)
8,N#Cc1c(-c2ccccc2)cc(-c2ccccc2)nc1SCC(=O)O,inactive
9,CCCc1n[nH]c(=O)n1-c1ccccc1Cl,inactive
10,CCOC(=O)c1c(C)[nH]c(C(=O)NC(C)c2cnn(-c3ccccc3C)c2C)c1C (centres undefined),inactive
11,O=C(CN1C(=O)CC(c2ccccc2)=Nc2ccccc21)Nc1ccc(Cl)cc1,inactive
12,O=C(Nc1cccc(OCc2cc(=O)n3cc(Cl)ccc3n2)c1)c1cccs1,inactive
13,COc1ccc(S(=O)(=O)Nc2ccc(Br)cc2)cc1,inactive
14,O=[N+]([O-])c1cnc(N2CCN(Cc3ccccc3)CC2)c([N+](=O)[O-])c1,30% (active)
15,O=C(c1cccc(-c2ncc[nH]2)c1)N1Cc2cnn(CCO)c2C1,inactive
16,CN(C)CCCN1C(=O)C(=O)C(=C(O)c2ccc(F)cc2)C1c1ccncc1 (centres undefined),inactive
17,O=C1CC2(CCCCC2)Oc2ccc(OCC(=O)N3CCOCC3)cc21,inactive
18,Cc1nonc1C1CCCN1Cc1cnc(S(=O)(=O)C(C)C)n1Cc1ccccc1F (centres undefined),inactive
19,CCOc1ccc(NS(=O)(=O)c2ccc(Cl)cc2)cc1,inactive
